# Measured values as given in paper PMC4336329 (PLoS ONE, 2015).
# Out of some 310,000 compounds screened, about 14,000 (4.5%) showed an effect of 50% or more. Effects have a minus sign here. This is one part of a sample in which strong results are shown more often than they occur.
# Biological target: human ether-à-go-go-related gene (hERG) potassium channel (human, UniProt Q12809)
# Test: primary screen, population patch clamp on CHO cells stably expressing hERG; higher = less effect of the substance
# 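Further: peak tail current of the secondary pulse compared with the same well before compound.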
# Chain of human ether-à-go-go-related gene (hERG) potassium channel (Q12809 whole entry, looked up): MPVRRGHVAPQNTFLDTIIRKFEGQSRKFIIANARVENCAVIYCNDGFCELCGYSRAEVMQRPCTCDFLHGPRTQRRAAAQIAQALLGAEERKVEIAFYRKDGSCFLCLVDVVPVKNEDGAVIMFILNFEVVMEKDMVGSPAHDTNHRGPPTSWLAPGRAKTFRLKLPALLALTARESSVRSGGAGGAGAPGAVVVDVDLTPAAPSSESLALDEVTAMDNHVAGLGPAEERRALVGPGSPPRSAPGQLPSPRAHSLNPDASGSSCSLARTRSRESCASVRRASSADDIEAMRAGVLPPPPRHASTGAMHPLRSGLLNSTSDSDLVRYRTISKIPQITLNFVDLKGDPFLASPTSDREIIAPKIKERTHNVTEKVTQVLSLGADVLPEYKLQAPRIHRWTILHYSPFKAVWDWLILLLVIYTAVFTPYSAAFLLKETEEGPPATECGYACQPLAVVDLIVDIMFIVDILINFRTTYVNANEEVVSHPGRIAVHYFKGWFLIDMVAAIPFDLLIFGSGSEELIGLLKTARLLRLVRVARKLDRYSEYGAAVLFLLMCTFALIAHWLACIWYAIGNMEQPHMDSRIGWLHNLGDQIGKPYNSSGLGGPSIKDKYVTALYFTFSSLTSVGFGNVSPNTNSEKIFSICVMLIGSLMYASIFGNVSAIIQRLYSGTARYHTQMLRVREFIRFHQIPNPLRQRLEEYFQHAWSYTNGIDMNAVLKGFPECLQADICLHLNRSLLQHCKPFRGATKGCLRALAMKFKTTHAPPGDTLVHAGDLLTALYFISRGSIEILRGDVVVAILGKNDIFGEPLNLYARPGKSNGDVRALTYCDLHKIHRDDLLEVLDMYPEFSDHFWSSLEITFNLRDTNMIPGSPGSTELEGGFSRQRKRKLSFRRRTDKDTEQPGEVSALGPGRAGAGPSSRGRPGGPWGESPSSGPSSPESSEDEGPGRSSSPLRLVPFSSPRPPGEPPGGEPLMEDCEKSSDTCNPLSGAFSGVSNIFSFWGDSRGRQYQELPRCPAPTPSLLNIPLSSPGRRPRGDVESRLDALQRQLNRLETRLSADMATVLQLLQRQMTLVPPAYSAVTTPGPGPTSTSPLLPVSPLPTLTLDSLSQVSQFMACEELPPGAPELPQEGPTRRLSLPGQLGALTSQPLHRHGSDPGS
row,Structure (SMILES),"hERG current change (%, negative = inhibition) at 10uM [%]"
1,CC1(C)CC(=O)c2cc(C(=O)NCc3ccco3)c(=O)n(-c3ccccc3)c2C1,-19.7
2,Cc1ccc(Oc2ncnc(N)c2[N+](=O)[O-])cc1C,31.8
3,COc1ccc(CNC(=O)C2CCCN(S(=O)(=O)c3ccc(-n4cnnn4)cc3)C2)cc1 (stereo not drawn),-8.97
4,Cn1nnc(NC(=O)c2ccc3ccccc3c2)n1,5.99
5,COc1ccccc1NCc1ccc([N+](=O)[O-])s1,-47.7
6,CC(=O)c1ccc(C(=O)N2CCCC(N3CCN(c4ccc(F)cc4)CC3)C2)s1 (stereo not drawn),-63.7
7,O=C(C1CCCN(c2ncnc3c2nc2n3CCCCC2)C1)N1CCN(c2cccc(Cl)c2)CC1 (stereo not drawn),-72.8
8,CCCN1CCc2c(sc(NC(=O)C3CCN(S(=O)(=O)c4cccs4)CC3)c2C(N)=O)C1.Cl,-61.3
9,CCSc1nc2c(c(=O)n1-c1ccc(F)cc1)SCC2,-4.12
10,COc1ccc(Nc2cc(C(=O)NCCCN3CCOCC3)c3ccccc3n2)cc1,-26.5
11,CC1=C(C(=O)OCc2ccccc2)C(c2ccc(C)o2)C2=C(CCCC2=O)N1 (stereo not drawn),-23.7
12,CN1CCC(O)(c2ccccc2)C(C(=O)c2ccccc2)C1 (stereo not drawn),-2.34
13,Cc1ccc(S(=O)(=O)NCC(c2cccnc2)N2CCc3ccccc32)cc1 (stereo not drawn),-2.1
14,COc1ccc(C(=O)NN(C)c2nc(-c3ccccc3)nnc2C(F)(F)F)cc1,7
15,CCC(Oc1ccccc1)C(=O)NC1CCCCCC1 (stereo not drawn),-0.406
16,CC(=O)c1ccc(N2CCN(C(=O)c3cc(-c4cccnc4)nc4ccc(Br)cc34)CC2)cc1,2.5
17,CCOC(=O)c1sc2nc(C)nc(NCc3ccccc3)c2c1C,9.35
18,Nc1ncncc1-c1ccc([N+](=O)[O-])cc1,-9.28
19,COCCCn1c(=N)c(C(=O)NCc2ccc3c(c2)OCO3)cc2c(=O)n3ccccc3nc21,-83.5
20,CCCn1c2ccccc2c2nnc(SCCN3CCOCC3)nc21,-9.15
21,COC(=O)[C@@H]1[C@H]2C[C@H]3c4[nH]c5ccccc5c4CCN3C[C@@H]2CC[C@@H]1O,-57.5
22,CN1CCN(c2ccc([N+](=O)[O-])cc2NC(=O)c2ccco2)CC1,-66.9
23,COc1cccc(CCN2C(=O)C(=O)N([C@@H](CNCc3ccccc3)Cc3ccccc3F)C[C@@H]2C(C)(C)C)c1,-48.5
24,Cn1nc(C(=O)Nc2ccccc2)c2c1-c1ccccc1S(=O)(=O)C2,-0.138

row,Structure (SMILES),"hERG current change (%, negative = inhibition) at 10uM [%]"
1,Cc1nnc(-c2cnn(-c3ccccc3)c2N)n1Cc1cccc(C(F)(F)F)c1,-18.8
2,CCOCCCNC(=O)c1cc(Cl)c(NC(=O)C2=C(C)OCCS2)cc1OC,-9.78
3,N#Cc1nc(COc2ccc(Cl)cc2)oc1N1CCCC1,-38.9
4,O=C(NCCN1CCN(c2ccccc2)CC1)Nc1ccccc1Br,-52.1
5,COc1ccc(-c2n[nH]c3c2C(c2ccc(OC)c(OC)c2)N(c2ccccc2)C3=O)cc1 (stereo not drawn),3.73
6,CCOC(=O)N1CCN(CC(=O)Nc2ccc(C)c(Br)c2)CC1.Cl,-16.1
7,COc1ccc(N2CCN(C(=O)c3cc(-c4cc(OC)ccc4OC)nc4ccccc34)CC2)cc1,-1.23
8,C#CCOCCOCCOCCNc1nc(N2CCN(C(=O)[C@H]([C@@H](C)CC)n3cc([C@@H](N)Cc4ccc(O)cc4)nn3)CC2)nc(N2CCN(C(=O)[C@H](Cc3cc4ccccc4[nH]3)n3cc([C@@H](N)C(C)CC)nn3)CC2)n1.Cl (stereo partly drawn),3.33
9,CC(C)c1nc(SCC(=O)N2CCCCCC2)c2c(=O)n(C)c(=O)n(C)c2n1,-11.2
10,CCS(=O)(=O)N1CCN(c2cnn(-c3ccccc3)c(=O)c2Cl)CC1,-29
11,COc1ccc(OCc2nnc(SCC(=O)Nc3cccc(C(C)=O)c3)o2)cc1,4.32
12,CC(C)c1ccc(C(=O)N2CCN(c3cnn(C)c(=O)c3Cl)CC2)cc1,-64.4
13,CCCCOc1ccc(/C(O)=C2/C(=O)C(=O)N(CCCOC)C2c2ccncc2)cc1 (stereo not drawn),18.2
14,CCN(CC(=O)N1CCCC1)S(=O)(=O)c1ccc(Br)cc1,13.5
15,Cc1cc(C(=O)Nc2ccc3c(c2)OCCO3)c2ccccc2n1,18.4
16,COc1cc(OC)c(CN2CCc3c([nH]c4ccccc34)C2)cc1Br,-54.9
17,Cc1cc(N2CCC(C(=O)Nc3ccc(F)cc3)CC2)nc(-c2ccccc2)n1,-32.9
18,Cc1cccn2c(=O)c3cc(C(=O)NC4CCCC4)n(C)c3nc12,1.13
19,O=C(Nc1ccc(Cl)c(C(F)(F)F)c1)NC1CC2CCCC(C1)N2C1CC1 (stereo not drawn),-10.1
20,CCn1cc(C(=O)O)c(=O)c2cnc(N3CCN(C(=S)Nc4ccccc4)CC3)nc21,2.24
21,CCCCOP(=O)(c1ccc(N(C)C)cc1)C(O)c1ccc(N(C)C)cc1 (stereo not drawn),-5.3
22,C=C(C)c1cccc(C(C)(C)NC(=O)NCc2ccncc2)c1,-9.41
23,CC(C(=O)Nc1ccc(C#N)cc1)N1CCN(C(=O)C2CC2)CC1 (stereo not drawn),-61.2
24,CC(C)c1ccc(S(=O)(=O)N2CCN(C(C)C(=O)NC3CCCC3)CC2)cc1 (stereo not drawn),-75.5
